# Coupling enz: coupling enzyme interference in Giardia aldolase counter-screen; coupling enzyme system counterscreen, AmpLite Red fluorescence; activity change, negative = inhibition, % at 58.2 µM, hits read low; 290,000 compounds, 0.67% hits; in the data active means activity change below about -30%
#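 Counterscreen of the coupled detection system alone, without aldolase: glyceraldehyde-3-phosphate coupling enzymes plus AmpLite Red readout. Compounds at 57.5 uM final, 10 min RT preincubation, 20 min RT reaction, fluorescence 525/598 nm.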
# NPSR antag: blocks cAMP signaling of the human neuropeptide S receptor | CHO-NPSR cells, cAMP TR-FRET, antagonist mode | Potency, µM (series often up to 38.3 µM), for the others: top-dose activity change, negative = inhibition, usual class: inhibitors | 220,000 compounds, 1% hits | AID 1461; active means well fitted curve in the direction sought with a large enough effect; inconclusive means small, poorly fitted or top-dose-only effect, or another doubt; inactive means no such curve, though single readings can be large; an effect the other way counts as inactive or inconclusive; further: potency means the concentration at half of the fitted maximal effect; nearly all actives have a fitted effect of over 50% in size
# Target sequence (Q6W5P4 whole entry, looked up): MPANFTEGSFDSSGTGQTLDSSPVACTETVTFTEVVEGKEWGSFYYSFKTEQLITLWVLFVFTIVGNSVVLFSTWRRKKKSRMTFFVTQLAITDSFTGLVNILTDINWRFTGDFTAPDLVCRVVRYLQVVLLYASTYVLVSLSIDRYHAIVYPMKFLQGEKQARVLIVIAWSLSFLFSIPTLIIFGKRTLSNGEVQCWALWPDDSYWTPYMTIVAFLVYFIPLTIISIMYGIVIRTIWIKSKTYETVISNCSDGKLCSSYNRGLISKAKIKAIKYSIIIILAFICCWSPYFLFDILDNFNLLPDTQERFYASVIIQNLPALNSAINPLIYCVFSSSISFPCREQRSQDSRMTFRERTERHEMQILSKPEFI
# KDM4E inh: blocks human JMJD2E demethylase activity | B2RXH2 | JMJD2E catalytic domain, FDH-coupled NADH fluorescence (FDH is formaldehyde dehydrogenase) | Potency, µM (titrated, usually from 57.1 µM), for inactives: top-dose activity change, negative = inhibition, usual class: inhibitors | 230,000 compounds, 1.6% hits;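 further: potency means the concentration at half of the fitted maximal effect; 0% = wells with enzyme and -100% = buffer wells without enzyme; nearly all actives have a fitted effect of over 50% in size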
# Sfp inh: Sfp phosphopantetheinyl transferase inhibition. Q9F4F7. Biochemical Sfp PPTase activity, qHTS. Potency, µM, without a hit: largest response in the series, negative = inhibition, most hits filed as inhibitors. 310,000 compounds, 3.5% hits. AID 1490; active means well fitted curve in the direction sought with a large enough effect; inconclusive means small, poorly fitted or top-dose-only effect, or another doubt; inactive means no such curve, though single readings can be large; an effect the other way counts as inactive or inconclusive;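 further: the enzyme is Sfp with the accession as filed and its product quenches rhodamine fluorescence; potency means the concentration at half of the fitted maximal effect; 0% = enzyme reaction without inhibitor and -100% = no enzyme wells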
#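 Step 1, compound plus 15 nM Sfp-PPTase, 15 min, room temperature. Step 2, add rhodamine-CoA (5 uM) and BHQ-2-YbbR (12.5 uM). Step 3, read 525/598 nm fluorescence at 0 and 30 min.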
# ALDH1A1 block: blocks purified human ALDH1A1 activity; P00352; Purified ALDH1A1, NADH fluorescence, propionaldehyde substrate; Potency, µM (titrated, usually from 75.3 µM), inactives show at the top dose activity, negative = inhibition, most hits filed as inhibitors; 220,000 compounds, 7.3% hits; AID 1030;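 further: potency means the concentration at half of the fitted maximal effect; plate controls were no enzyme wells and a reference inhibitor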
# RGS12 GoLoco inh: blocks human Gai1 binding to RGS12 GoLoco peptide, red readout; Gai1:RGS12 GoLoco peptide FP, rhodamine, 10 min; 230,000 compounds, 0.44% hits; Potency, µM (series often up to 61.6 µM), without a hit: top-dose activity, negative = inhibition, usual class: inhibitors; active means well fitted inhibition curve with a large enough effect, not every such curve was filed as active; inactive means no such curve, though single readings can be large or run the other way; further: potency means the concentration at half of the fitted maximal effect; nearly all actives have a fitted effect of over 30% in size
# Numbers without * were called inactive; u = inconclusive; x = no result given; [ ] = another dose, or the depositor's remark. Sampled rows, rich in hits. Any-hit rate of the full collection: about 8.5%. Unless noted, the call rests on the fitted dose curve; in most records, active means well fitted inhibition curve with a large enough effect (not every such curve was filed as active); inconclusive means small, poorly fitted or top-dose-only effect, or another doubt; inactive means no such curve, though single readings can be large or run the other way. Unless noted, on the % scale 0 is the no-effect control and ±100 the full control effect.
SMILES,Coupling enz,NPSR antag,KDM4E inh,Sfp inh,ALDH1A1 block,RGS12 GoLoco inh
Cc1cccc2cc(CNC3CCCC3)c(Cl)nc12,1.5,3.3%,-23.0%,11.6%,1.9%,2.1%
CC(=O)N1CCN(C2=NC(=O)/C(=C\c3cccs3)S2)CC1,-1.4,35.1%,1.0%,17.6%,-7.2%,0.1%
COc1ccc(C(=O)Nc2ccc(S(=O)(=O)NCc3ccco3)cc2)cc1OC,-0.6,7.9%[46.1 µM],u,-6.7%,10.2%,0.7%
Cc1ccc(C(C)C)c(OCCNCc2ccccc2)c1,4.6,x,x,-19.1%,x,x
CCNC(=O)COC(=O)c1cc(-c2ccc(OC)cc2)nc2ccccc12,0.3,-21.3%[46.1 µM],u,-6.0%,u,-2.2%
Cc1ccc(S(=O)(=O)Nc2ccc3c(c2)CCC3)cc1,1.3,-17.1%[46.1 µM],-6.0%,-15.6%,11.2µM*,-13.6%
CC1(C)C(/C=C/C=C/C=C/C=C2\N(CCCCS(=O)(=O)O)c3ccc4ccccc4c3C2(C)C)=[N+](CCCCS(=O)(=O)[O-])c2ccc3ccccc3c21,x,x,x,50.1µM*,x,x
CCn1c(=O)c(C(=O)NC(C)C)c(O)c2ccccc21,0.1,13.6%[46.1 µM],u,3.2%,12.6µM*,1.2%
CC(=O)NN1C(=O)/C(=C\c2ccccc2)SC1=S,x,4.1%[46.1 µM],1.2%,13.0%,14.8%,-9.5%
Cc1ccccc1OCc1nnc(SCc2cc(=O)[nH]c3ccccc23)n1-c1ccccc1,3.6,-17.6%,-1.8%,56.2µM*,-2.9%,10.6%
COC(=O)CCCc1nc2ccccc2s1,-1.1,-1.1%[46.1 µM],0.3%,19.9%,4.0%,3.9%
Oc1ccc(/C=N/Nc2ccnc3cc(Cl)ccc23)c(O)c1O,-23.3,x,x,44.7µM*,x,x
CC(=O)Nc1ccc(SCCN2CCN(CC(C)C)CCC2=O)cc1,3.2,x,x,44.7µM*,x,x
COc1cc(O)c(C(CCN2CCN(c3ccccc3)CC2)c2cc(OC)c(OC)c(OC)c2)c(OC)c1 (stereo not drawn),-3.8,5.01µM*,14.9%,-19.5%,x,3.7%
Nc1nnc(CCC2CCCCC2)s1,1.8,-0.7%[46.1 µM],-3.9%,13.6%,-6.1%,0.3%
CCOc1ccc(NC(=S)NN(C)C(=S)Nc2ccc(OCC)cc2)cc1,2.8,-6.4%,2.7%,-8.0%,28.2µM*,3.6%
Oc1ccc(N=C/C=C/c2ccc(Br)cc2)cc1-c1nc2ccccc2s1,-11.0,-2.6%,14.1µM*,-15.0%,u,81.6%
O=C(O)Cc1ccc(NC(=O)c2ccc3c(c2)C(=O)N(Cc2ccco2)C3=O)cc1,x,x,x,6.4%,x,x
C/C=C/CSc1nc2c(c(=O)[nH]c(=O)n2C)n1Cc1ccc(C)cc1,1.0,-18.2%[46.1 µM],-8.0%,u,10µM*,-12.6%
CNC(=O)COC(=O)c1cc(-c2ccco2)nc2ccccc12,-4.2,8.8%[7.67 µM],u,28.2µM*,x,5.8%
CC1CCCCN1S(=O)(=O)c1ccc(C(=O)Nc2sccc2C(N)=O)cc1 (stereo not drawn),1.4,1.58µM*,u,9.3%,14.1µM*,3.1%
CCOC(=O)C1=C(C)N(c2ccc(C)cc2)C(=O)/C1=C\c1ccc(O)c(OC)c1,-17.0,-56.8%,2.24µM*,44.7µM*,x,-27.0%
Cc1ccc(C(=O)CC2(O)C(=O)N(Cc3ccccc3)c3ccccc32)o1 (stereo not drawn),3.2,-14.1%[46.1 µM],0.3%,24.9%,0.708µM*,5.2%
CC(=O)c1cccc(OCCCOc2cccc3cccnc23)c1,-5.8,x,x,3.4%,x,x
O=C(CSc1nnnn1C1CCCCC1)NNC(=O)c1ccco1,2.6,-17.8%,-3.7%,7.1%,4.74µM*,7.7%
Cc1ccc(CN2CCC(N3CC(C)OC(C)C3)CC2)cc1 (stereo not drawn),0.7,x,x,-23.5%,x,x
CN(C)c1ccc(N=Nc2ccccc2C(=O)OCC(=O)N(C)c2ccccc2)cc1,-5.4,4.2%,-1.8%,u,u,16.1%
COc1cc(C2N(c3cccc(Cl)c3)C(=O)C3CCCN32)cc(OC)c1OC (stereo not drawn),0.4,-1.9%[46.1 µM],-10.1%,17.0%,-9.8%,1.7%
CCOCCn1c(SCc2ccc(F)cc2)nc2c1c(=O)[nH]c(=O)n2C,0.1,-11.1%[46.1 µM],4.1%,0.1%,-1.6%,-11.0%
Cc1c(N=Cc2nc3ccccc3n2C)c(=O)n(-c2ccccc2)n1C,0.9,0.6%[46.1 µM],1.4%,3.1%,7.5%,-0.1%

# Screens (PubChem BioAssay)
